Reference: the supplement of paper PMC10981050
Where a name gives a salt, the structure may show the parent alone.

Each compound was assayed on OCI-AML2 (assay: cell viability relative to vehicle control; higher = less cytotoxic). Conditions: 10 µM; SRSF2 genotype: P95H/wt.
Method in brief: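 Each screen used CRISPR-edited mutant and wild-type clones from four leukaemia lines. Compounds were acoustically dispensed at a single 10 µM dose, and CellTiter-Glo luminescence was read after 48 h with the supernatant first removed. Viability was analysed in Genedata Screener and given as percent of the on-plate vehicle control.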

In order of rising cell viability:
1. CC(=O)c1cc2c(o1)C(=O)c1ccccc1C2=O [Napabucasin]  0.4%
2. COC1(c2sc3c(N4CCOCC4)nc(-c4cnc(N)nc4)nc3c2C)COC1  4.68%
3. Cc1nc2cc(F)c(F)cc2n1-c1cncc(Nc2ccc(C(F)(F)F)cc2)n1  6.57%
4. C=CC(=O)Nc1cccc(Nc2nc(Nc3ccc(OCCOC)cc3)ncc2F)c1  28.2%
5. CC(=O)N1CCN(c2ccc(OCC3COC(Cn4ccnc4)(c4ccc(Cl)cc4Cl)O3)cc2)CC1 (stereo not given) [Ketoconazole]  32%
6. CN(C)CCCNC(=O)c1ccc(-c2cc(O)c3ncccc3c2)cc1  33%
7. CCCCCCCCOc1ccccc1C(=O)Nc1ccc(C(=O)OCC[N+](C)(CC)CC)cc1 [Otilonium Bromide]  34.4%
8. Cc1coc2c1C(=O)C(=O)c1c-2ccc2c(C)cccc12 [Tanshinone I]  57.5%
9. COc1ccccc1C(=O)Nc1cc2c(cc1N1CCCC1)n(C)c(=O)n2C  63.5%
10. C/C=C(/C)C(=O)OC(C)(C)[C@@H]1Cc2c(ccc3ccc(=O)oc23)O1 [Columbianadin]  72.8%
11. COc1cccc(-c2cc(=O)c3ccccc3o2)c1N  73.1%
12. C=CC(=O)N1CCC(Oc2cc3c(Nc4ccc(Cl)c(Cl)c4F)ncnc3cc2OC)CC1 [Poziotinib (HM781-36B)]  73.7%
13. COC(=O)N[C@H](C(=O)N1CCC[C@H]1c1ncc(-c2ccc(-c3ccc(-c4cnc([C@@H]5CCCN5C(=O)[C@@H](NC(=O)OC)C(C)C)[nH]4)cc3)cc2)[nH]1)C(C)C [Daclatasvir Digydrochloride]  78.2%
14. Cc1ccc(-c2nn(C(C)(C)C)c3ncnc(N)c23)cc1  82%
15. COc1c(N2C[C@@H]3CCCN[C@@H]3C2)c(F)cc2c(=O)c(C(=O)O)cn(C3CC3)c12 [Moxifloxacin]  86.8%
16. CC(C)=CCCC(C)=CCCC(C)=CCCC(C)=CCC1=C(C)C(=O)c2ccccc2C1=O [Vitamin K2]  88.6%
17. Cc1cc(C)nc(NS(=O)(=O)c2ccc(NC(=S)NC(=O)COc3ccc(Br)cc3Cl)cc2)n1  88.6%
18. C/C=C(\C)C(=O)OC1c2c(ccc3ccc(=O)oc23)OC(C)(C)C1OC(=O)/C(C)=C/C (stereo not given) [Praeruptorin B]  89.5%
19. COc1cc2c(=O)c(-c3ccc(O)cc3)coc2cc1O [Glycitein]  90.3%
20. CCCCC[C@](C)(O)/C=C/[C@@H]1[C@@H](C/C=C\CCCC(=O)O)[C@@H](O)C[C@H]1O [Carboprost]  90.3%
21. CCCCCCCC(=O)N[C@H](CN1CCCC1)[C@H](O)c1ccc2c(c1)OCCO2 [Eliglustat (Tartrate)]  94%
22. O=C1N=C(N2CCOCC2)CN1c1ccc(Cl)cc1  95.4%
23. O=c1ncccn1[C@@H]1O[C@H](CO)[C@@H](O)[C@H]1O [Zebularine]  96.6%
24. C[C@H]1O[C@@H](n2cc(F)c(=O)[nH]c2=O)[C@H](O)[C@@H]1O [Doxifluridine]  97.3%
25. CC(C)=CCC[C@](C)(O[C@@H]1O[C@H](CO)[C@@H](O)[C@H](O)[C@H]1O)[C@H]1CC[C@]2(C)[C@@H]1[C@H](O)C[C@@H]1[C@@]3(C)CC[C@H](O)C(C)(C)[C@@H]3[C@@H](O[C@@H]3O[C@H](CO)[C@@H](O)[C@H](O)[C@H]3O[C@@H]3O[C@@H](C)[C@H](O)[C@@H](O)[C@H]3O)C[C@]12C [Ginsenoside Re]  97.4%
26. C[C@H]1[C@H](C)CC[C@]2(C(=O)O[C@@H]3O[C@H](CO[C@@H]4O[C@H](CO)[C@@H](O[C@@H]5O[C@H](C)[C@H](O)[C@@H](O)[C@H]5O)[C@H](O)[C@H]4O)[C@@H](O)[C@H](O)[C@H]3O)CC[C@]3(C)C(=CC[C@@H]4[C@@]5(C)C[C@@H](O)[C@H](O)[C@@](C)(CO)[C@@H]5CC[C@]43C)[C@H]12 [Asiaticoside]  98.7%
27. CC(CCc1ccccc1)NCC(=O)c1ccc(O)c(C(N)=O)c1 (stereo not given) [Labetalone hydrochloride]  99.7%
28. CC1(C)CCC[C@](C)([C@H]2CC[C@]3(C)[C@@H]2[C@H](O)C[C@@H]2[C@@]4(C)CC[C@H](O)C(C)(C)[C@@H]4[C@@H](O)C[C@]23C)O1 [Panaxatriol]  102%
29. CO/N=C(\C(=O)N[C@@H]1C(=O)N2C(C(=O)OCOC(=O)C(C)(C)C)=C(/C=C\c3scnc3C)CS[C@H]12)c1csc(N)n1 [Cefditoren pivoxil]  102%
30. NC(=O)N/N=C/c1ccc([N+](=O)[O-])o1 [Nitrofurazone (Nitrofural)]  102%
31. COc1cc2c(cc1OC)[C@@H]1Cc3ccc(OC)c(OC)c3CN1CC2 [Tetrahydropalmatine hydrochloride]  103%
32. S=c1nc[nH]c2nc[nH]c12 [6-Mercaptopurine (6-MP) Monohydrate]  103%
33. Cc1ncc(COP(=O)(O)O)c(C=O)c1O [Pyridoxal phosphate]  103%
34. COc1ccc2cc([C@H](C)C(=O)O)ccc2c1 [Naproxen Sodium]  105%
35. CC(C)=CCOc1ccc(/C=C/C(=O)c2ccc(OCC=C(C)C)cc2OCC(=O)O)cc1 [Sofalcone]  106%
36. CC(=O)OCCc1ccc(O)c(O)c1 [Hydroxytyrosol Acetate]  108%
37. OCC(O)C(O)C(O)C(O)CO (stereo not given) [Allitol]  109%
38. CCc1c(C(=O)NCCc2ccc(N3CCCCC3)cc2)[nH]c2ccc(Cl)cc12  112%
39. CC/C=C(\C(=O)N[C@@H]1C(=O)N2C(C(=O)OCOC(=O)C(C)(C)C)=C(COC(N)=O)CS[C@H]12)c1csc(N)n1 [Cefcapene Pivoxil Hydrochloride]  114%
40. Clc1cccc(Cl)c1NC1=NCCN1 [Clonidine hydrochloride (Catapres)]  115%
